Assay outcomes as filed in PubChem BioAssay.
G9a inh: blocks human histone lysine methyltransferase G9a | AID 504332 | 350,000 tested, 8.8% active | G9a H3K9 monomethylation, AlphaScreen, 2 h | Potency, µM (series often up to 102 µM), inactives show top-dose activity, negative = inhibition, hits mostly inhibitors | Q96KQ7; note: % is set by controls: 0 for no effect and ±100 for the full control effect; nearly all actives have a fitted effect of over 75% in size
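Using a bead-based AlphaScreen, monomethylated H3K9 product from 2 h room-temperature reactions (G9a 20 nM, peptide 500 nM, SAM 20 uM) was detected with 0.5 ug/mL rabbit anti-H3K9me1 antibody.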
HP1b binding inh: HP1-beta chromodomain-methylated histone interaction inhibition; P83916; 390,000 tested, 0.56% active; AlphaScreen HP1-beta / biotin-H3K9me3 peptide binding; Potency, µM (doses to about 114 µM), for inactives: at the top dose activity change, negative = inhibition, actives largely listed as inhibitors; note: nearly all actives have a fitted effect of over 70% in size
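AlphaScreen: HP1-beta (50 nM) preformed 30 min with biotin-H3(1-18)K9me3 peptide (50 nM) in PBS pH 7.4, 0.01% Tween-20. Compound added for 30 min at RT, then streptavidin donor/nickel chelate acceptor beads (10 ug/mL) for 30 min.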
BAZ2B inh: blocks human BAZ2B. Potency, µM (top dose mostly 114 µM), without a hit: top-dose activity change, negative = inhibition, hits mostly inhibitors. AlphaScreen BAZ2B-H3K14Ac peptide displacement. Q9UIF8. 360,000 tested, 4.4% active; note: % is set by controls: 0 for no effect and ±100 for the full control effect; nearly all actives have a fitted effect of over 60% in size
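Complex of BAZ2B and biotin-H3K14Ac (50 nM apiece) forms over 30 min at RT, then faces library compounds up to 110 uM for another 30 min; AlphaScreen beads added, 20 min dark incubation, luminescence read.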
JMJD2A Tudor: JMJD2A Tudor domain (human) inhibition | O75164 | AlphaScreen JMJD2A-Tudor / H3K4me3 peptide binding | Potency, µM (titrated, usually from 114 µM), without a hit: at the top dose activity change, negative = inhibition, actives largely listed as inhibitors | 390,000 tested, 4.4% active | AID 504339; note: % is set by controls: 0 for no effect and ±100 for the full control effect; nearly all actives have a fitted effect of over 50% in size
Sfp PPTase inh: inhibitors of Bacillus subtilis Sfp phosphopantetheinyl transferase; 310,000 tested, 3.5% active; AID 1490; Biochemical Sfp PPTase activity, qHTS; Potency, µM, without a hit: largest response in the series, negative = inhibition, most hits filed as inhibitors;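 note: the enzyme is Sfp with the accession as filed and its product quenches rhodamine fluorescence; 0% = enzyme reaction without inhibitor and -100% = no enzyme wells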
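With Hepes-Na pH 7.6 buffer containing 10 mM MgCl2, Sfp (15 nM) modified BHQ-2-YbbR (12.5 uM) using rhodamine-CoA (5 uM). Two reads 30 minutes apart at 525/598 nm yielded each well's rate.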
An asterisk follows results filed as active; ? = inconclusive; nt = no result shown; [ ] = dose if it differs, or a comment. Rows were chosen to be rich in hits. Some 12% of all compounds tested hit in one or more screens of this group. Calls come from the whole dose curve; as a rule, active = well fitted curve in the direction sought with a large enough effect; inconclusive = small, poorly fitted or top-dose-only effect, or another doubt; inactive = no such curve, though single readings can be large; an effect the other way counts as inactive or inconclusive. Potency is the fitted concentration of half-maximal effect.

SMILES	G9a inh	HP1b binding inh	BAZ2B inh	JMJD2A Tudor	Sfp PPTase inh
CC1CCc2sc(C(=O)N(C)CC(=O)Nc3ccc(N4CCOCC4)cc3)cc2C1 (stereo not drawn)	35µM*	-21%	?	?	-2%
c1ccc(-c2nn3c(Cn4nnc5ccccc54)nnc3s2)nc1	?	-28%	-31%	?	16µM*
CC12CCC(=O)N1C(C(=O)Nc1nc(-c3ccc(F)cc3)cs1)CS2 (stereo not drawn)	-3%[59 µM]	0%	-6%	-14%	nt
O=C(Nc1cccc(S(=O)(=O)NC2=NCCCCC2)c1)c1cc(-c2ccncc2)nc2ccccc12	-36%	7%	nt	-32%	2%
CCCCn1c(N)c(N(CC(C)C)C(=O)CSCc2c(C)noc2C)c(=O)[nH]c1=O	45µM*	16%	-15%	-5%	nt
CCNc1nc(NC(C)(C)C)nc(N(C#N)CC)n1	nt	9%	3%	-11%	-3%
O=c1cc(O)n(-c2ccccc2)c(=S)[nH]1	18µM*	-5%	1%	-20%[11.4 µM]	35µM*
O=C(O)c1ccc(Cl)c(S(=O)(=O)N2CCC(Cc3ccccc3)CC2)c1	3%	13%	-3%	-24%	6%
Cc1cc(C)nc(SCc2nc3ccccc3n2C)n1	-28%	61%	-6%	-3%	2%
CN(C)C(=O)c1ccc(-c2nccc(NCc3cccs3)n2)cc1	-37%[0.501 µM]	nt	nt	nt	6%
O=C(O)c1ccc(-c2nc3ccccc3[nH]2)cc1	-16%[59 µM]	23%	-14%	-27%	-15%
O=C(c1ccc(NS(=O)(=O)c2ccc(F)cc2)cc1)N1CCCCC1	45µM*	8%	7%	-8%	nt
COc1cc(NC(=O)c2ccc(F)cc2)c(OC)cc1NC(=O)CN1CCOCC1	20%[12.7 µM]	7%	-24%	-21%	23%
COc1cccc(C(=O)Nc2cc(=O)n(C)c(=O)n2C)c1OC	6%	40%	9%	-7%	7%
CCOC(=O)c1ccc(S(=O)(=O)N2CCN(c3nc(-c4ccccc4)nc4ccccc34)CC2)cc1	nt	19%	nt	-4%	nt
COCCNC(=O)c1ccccc1NC(=O)c1ccccc1SC	4.5µM*	17%	-13%	-6%	56µM*
O=C(CSc1nncc2ccccc12)Nc1ccc(C(=O)O)cc1	nt	39%	?	-8%	50µM*
C/C=C/C(=O)Nc1cccc(C2=NOC3(C2)C[C@H](C(N)=O)N(C(=O)/C=C/C)C3)c1 (stereo partly drawn)	-3%[59 µM]	23%	0%	-15%	9%
N#Cc1c(NC(=O)CSc2ncc(-c3ccccc3)n2CC2CCCO2)sc2c1CCCC2 (stereo not drawn)	11µM*	-26%	?	?	15%
CC(C)OC(=O)c1c(NC(=O)c2cc3nc(-c4ccccc4)cc(C(F)(F)F)n3n2)sc2c1CCCC2	13µM*	-6%	-2%	-20%	nt
Cn1c(SCc2nc3ccccc3c(=O)[nH]2)nc2ccccc21	-22%	18%	-22%	-2%	4%
CCN1CCC(N(Cc2ccc(F)cc2)C(=O)Nc2cc(Cl)ccc2C(=O)OC)CC1	2%[59 µM]	13%	-26%	-16%	nt
O=C(N/N=C/c1ccc(-c2ccc([N+](=O)[O-])cc2)o1)C(O)c1ccccc1 (stereo not drawn)	?	3%	-10%	-27%	-7%
O=[N+]([O-])c1ccc(Sc2ccc(Cl)c(Cl)c2)nc1	?	-23%	22µM*	?	-3%
COc1ccc(C(=O)CSc2nnc3ccccn23)cc1OC	2%[59 µM]	75%	-1%	-16%	13%
SMILES	G9a inh	HP1b binding inh	BAZ2B inh	JMJD2A Tudor	Sfp PPTase inh
CNc1oc(Cc2cccc3ccccc23)nc1C#N	?	1%	?	-29%	9%
CC(C)Oc1cccc(C(=O)Nc2ncn[nH]2)c1	nt	54%	50µM*	-20%	-7%
COc1ccc(OC)c(NS(=O)(=O)c2ccc(NC(C)=O)cc2)c1	22%[59 µM]	33%	1%	2%	3%
Cc1ccccc1Nc1c(-c2ccc(N3CCOCC3)cc2)nc2cccc(C)n12	14µM*	?	?	22µM*	nt
Cc1cc(NC(=O)CCC(=O)N(c2ccccc2F)C(C(=O)NC2CCCC2)c2ccccc2)no1 (stereo not drawn)	18%[59 µM]	24%	5%	-7%	0%
COCCCn1c(-c2ccc(Cl)cc2)n[nH]c1=S	4µM*	-11%	-17%	7.9µM*	2%
CCOc1cc(C2C(C#N)=C(N)OC(C)=C2C(C)=O)c(Br)c(Br)c1OC(C)C (stereo not drawn)	?	33%	-8%	-22%	-9%
Cc1cc(O)c(-c2ccno2)cc1Cl	-6%[59 µM]	31%	6%	-5%	15%
COc1cc(C2C3=C(CC(c4ccco4)CC3=O)Nc3ccccc3N2C(C)=O)cc(OC)c1OC (stereo not drawn)	?	11%	?	?	18µM*
O=C(CCN1CCOCC1)NC12CC3CC(CC(C3)C1)C2	-41%	45%	25%	6%	5%
CC(=O)N1CCC(=NNc2nc3ccccc3[nH]2)CC1	45µM*	?	28µM*	25µM*	-60%
Cc1nnc(NC(=O)c2ccccc2NC(=O)c2ccccc2)s1	50µM*	48%	-17%	-7%	-9%
CNC(=S)N(CCc1c(C)[nH]c2ccc(C)cc12)Cc1cccs1	45µM*	-4%	nt	?	14%
COc1c(C)cccc1C(=O)NC(=S)Nc1ccccc1N1CCCC1	32µM*	-3%	?	50µM*	9%
Cc1ccc(NC(=O)CCCn2nc(C)c3sc4ccccc4c3c2=O)c(Cl)c1	?	17%	-17%	-26%	nt
O=S(NCc1ccco1)C12CC3CC(CC(C3)C1)C2 (stereo not drawn)	6.3µM*	-2%	-1%	-35%	-29%
Cc1ccnc(Sc2ccc([N+](=O)[O-])cc2[N+](=O)[O-])n1	-45%[59 µM]	-11%	?	-36%	7%
Cc1oc(-c2ccccc2)nc1CNC(=O)NC1CCCCC1	18%[59 µM]	13%	-2%	-9%	nt
CN(CC1CCOCC1)C(=O)CC1C(=O)NCCN1Cc1ccccc1F (stereo not drawn)	nt	28%	0%	?	2%
CCOc1ccc(Nc2ccc(C(=O)O)cc2[N+](=O)[O-])cc1	?	-4%	?	-20%	1%
CCOc1cc(N2CCOCC2)c(OCC)cc1NS(=O)(=O)c1cc(NC(C)=O)ccc1OC	45µM*	12%	71µM*	-33%	-2%
CC(=O)NN1C(=O)/C(=C/c2ccc(Br)o2)SC1=S	50µM*	50µM*	-37%	13%[11.4 µM]	56µM*
Cn1c(Cl)nc2ccccc21	7%[12.7 µM]	16%	-3%	?	28%
CN(CCCC1CCCC1)C(=O)CC1C(=O)NCCN1Cc1ccc(F)cc1 (stereo not drawn)	79µM*	19%	?	-26%	-4%
